# Reference: PubChem BioAssay (NCATS)
# Records with an inconclusive call do not appear. Where a call stands in place of a potency, no number is given. The source made the active and inactive calls. Unless noted, calls come from the whole dose curve; as a rule, active = well fitted curve in the direction sought with a large enough effect; inconclusive = small, poorly fitted or top-dose-only effect, or another doubt; inactive = no such curve, though single readings can be large; an effect the other way counts as inactive or inconclusive.
# Key:
# [1] = qHTS to identify inhibitors of the type 1 interferon - major histocompatibility complex class I in skeletal muscle: primary screen against the NCATS Pharmaceutical Collection (AID 1347407);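 note: luminescence of HiBiT knocked into endogenous HLA-B as interferon-induced MHC class I level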
# Outline: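 Immortalized human myoblasts (C25cl48) with HiBiT knocked into endogenous HLA-B*08:01 were stimulated with 4 ng/ml IFN-beta and treated with compounds (8-point, 1:5, top 46 uM final) for 24 h at 37 C; HiBiT lytic luminescence read.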
# [2] = biological target: Protein phosphatase 1D (Homo sapiens) (UniProt O15297); test: RapidFire Mass Spectrometry qHTS Assay for Modulators of WT P53-Induced Phosphatase 1 (WIP1) (AID 1347424); note: series mostly up to about 63 µM
# Chain of Protein phosphatase 1D (Homo sapiens) (O15297 whole entry, looked up): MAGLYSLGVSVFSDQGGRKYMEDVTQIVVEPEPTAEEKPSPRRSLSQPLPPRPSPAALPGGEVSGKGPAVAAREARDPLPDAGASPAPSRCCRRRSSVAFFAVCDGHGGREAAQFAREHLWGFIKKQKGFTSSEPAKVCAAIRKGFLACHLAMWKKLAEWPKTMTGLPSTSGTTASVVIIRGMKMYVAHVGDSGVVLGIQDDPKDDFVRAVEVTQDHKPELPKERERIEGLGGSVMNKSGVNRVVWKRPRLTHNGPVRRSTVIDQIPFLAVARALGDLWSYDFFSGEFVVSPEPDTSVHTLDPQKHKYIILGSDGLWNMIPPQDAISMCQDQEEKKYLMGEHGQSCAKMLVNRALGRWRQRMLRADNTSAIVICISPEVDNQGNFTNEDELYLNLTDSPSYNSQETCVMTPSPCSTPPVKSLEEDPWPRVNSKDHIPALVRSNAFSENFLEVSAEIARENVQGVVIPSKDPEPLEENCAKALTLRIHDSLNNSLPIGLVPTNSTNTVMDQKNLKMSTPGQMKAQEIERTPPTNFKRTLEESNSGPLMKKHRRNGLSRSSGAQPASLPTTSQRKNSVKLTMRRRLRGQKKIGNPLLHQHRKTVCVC
# Outline: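 RapidFire MS readout of dephosphorylated VEPPL-S-QETFS product, with 1 uM isotope-labelled peptide standard. Reaction: 10 nM WIP1, 2 uM phosphopeptide substrate, 5 min, room temperature, after 1 h compound preincubation; stopped with 0.5% formic acid.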
# [3] = biological target: Protein phosphatase 1D (Homo sapiens) (UniProt O15297); test: Rhodamine-PBP qHTS Assay for Modulators of WT P53-Induced Phosphatase 1 (WIP1) (AID 1347425)
# Outline: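 The read-out is the change in Rhodamine-PBP fluorescence (f1 - f0, ex 525/em 598 nm) as Pi is released, read each minute for 11 min. Final reaction: 5 nM WIP1, 10 uM phosphopeptide VEPPL-pS-QETFS, 10 uM Rh-PBP, 50 mM Tris-HCl pH 7.5, 30 mM MgCl2. Compound was preincubated with enzyme for 1 hour at room temperature.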
# [4] = Primary qHTS for inhibitors of SARS-S pseudo-typed particle cell entry (AID 1479145; calls by dose curve; note: nearly all actives have a fitted effect of over 45% in size; note: potency is the fitted concentration of half-maximal effect)
# [5] = Primary qHTS for Huh7 cytotoxicity: counterscreen for inhibitors of MERS-S pseudotyped particle cell entry (AID 1479147; calls by dose curve; note: potency is the fitted concentration of half-maximal effect)
# [6] = Primary qHTS for inhibitors of MERS-S pseudo-typed particle cell entry (AID 1479149; calls by dose curve; note: nearly all actives have a fitted effect of over 60% in size)
# [7] = Primary qHTS for Vero E6 cytotoxicity: counterscreen for inhibitors of SARS-S pseudo-typed particle cell entry (AID 1479150; calls by dose curve; note: potency is the fitted concentration of half-maximal effect)
# [8] = Primary qHTS for inhibitors of La Crosse Virus (LACV) - induced cell death in SH-SY5Y cells (AID 1508616);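 note: top concentration of the series differs between compounds; higher means more rescue of cells from virus-induced death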
# Outline: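 SH-SY5Y, 6000 cells/well; cpd via pin tool in DMSO; LACV 0.01 MOI; 6 d 37C 5% CO2; ATPLite, 5 min RT; luminescence normalized to ±virus DMSO controls.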
# [9] = biological target: Calcium and integrin-binding protein 1 (Homo sapiens) (UniProt Q99828); test: Primary qHTS for Identification of Calcium Integrin Binding Protein 1 (CIB1) Competitor (AID 1508620); note: potency is the fitted concentration of half-maximal effect
# Chain of Calcium and integrin-binding protein 1 (Homo sapiens) (Q99828 whole entry, looked up): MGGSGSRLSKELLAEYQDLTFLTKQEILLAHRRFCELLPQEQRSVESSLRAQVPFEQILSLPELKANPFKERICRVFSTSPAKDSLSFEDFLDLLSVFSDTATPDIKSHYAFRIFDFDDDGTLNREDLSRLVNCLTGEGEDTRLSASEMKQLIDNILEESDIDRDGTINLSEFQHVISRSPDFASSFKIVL
# Outline: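 Fluorescence polarization competition: GST-tagged CIB1 (1 uM final) preincubated with compound 15 min at room temperature, then FITC-labelled alphaIIb peptide (100 nM final) added. After 15 min at room temperature, polarization read at Ex 480/Em 540.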
# [10] = qHTS to identify inhibitors of the type 1 interferon - major histocompatibility complex class I in skeletal muscle: primary screen against the NCATS Mechanism Interrogation Plate v5.0 (MIPE) Libary (AID 1347411); note: nearly all actives have a fitted effect of over 65% in size
# Outline: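 Seed engineered human myoblasts (HLA-B HiBit) in medium without dexamethasone containing 4 ng/ml IFN-beta; after 1 hr add compound titrations (top 46 uM final). Incubate 24 hrs at 37 C, lyse 10 min with HiBiT reagent, read luminescence.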
# [11] = qHTS to identify inhibitors of the type 1 interferon - major histocompatibility complex class I in skeletal muscle: primary screen against the NCATS LOPAC collection (AID 1347405);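 note: lytic HiBiT luminescence reporting HLA-B protein level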
# Outline: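 First, engineered myoblasts carrying HLA-B-HiBiT were seeded in medium lacking dexamethasone with 4 ng/ml IFN-beta. After 1 hr, compounds were pinned in (top 46 uM final, 7 points). After 24 hrs at 37 C, luminescence was measured following 10 min lysis.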
# [12] = qHTS for inhibitors of adenylyl cyclases using a fission yeast platform: a pilot screen against the NCATS LOPAC library (AID 1347410)
# Outline: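 S. pombe CHP2027 (AC9-GNAS-PDE4D2) carrying a PKA-repressed fbp1-GFP reporter was exposed to LOPAC compounds (final up to 57 µM) for 18 h at 30C in the dark, in EMM with histidine, lysine and uracil; GFP gain-of-signal read by laser scanning cytometry.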
# [13] = Validation qHTS assay for inhibitors of Activation Induced Cytidine Deaminase (AID): UDG Counterscreen signal (AID 1347427)
# Outline: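 Fluorescence at 560 nm excitation, 665 nm emission reports UDG signal after 250 mM NaOH (2x) addition and 30 min. Enzymes (AID 1 uM, UDG 2 U/mL, at 4/3x) preincubated 10 min with compound, then 4 h with 4x 250 nM DJC20/DJC23 substrate at room temperature.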
# [14] = biological target: Single-stranded DNA cytosine deaminase (Homo sapiens) (UniProt Q9GZX7); test: Validation qHTS assay for inhibitors of Activation Induced Cytidine Deaminase (AID): AID signal (AID 1347429)
# Chain of Single-stranded DNA cytosine deaminase (Homo sapiens) (Q9GZX7 whole entry, looked up): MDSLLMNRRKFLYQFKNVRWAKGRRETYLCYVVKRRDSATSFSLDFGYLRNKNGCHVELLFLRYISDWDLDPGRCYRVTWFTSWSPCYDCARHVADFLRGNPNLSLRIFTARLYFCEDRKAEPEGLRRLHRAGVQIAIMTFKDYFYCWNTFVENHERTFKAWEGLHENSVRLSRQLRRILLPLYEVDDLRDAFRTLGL
# Outline: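 Steps: dispense AID with UDG; pin-transfer compound up to 114 uM final; add DJC20/DJC23 substrate and hold 4 hr at room temperature; add NaOH, hold 30 min; read FRET signal (540/590 nm).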
# [15] = biological target: Calcium and integrin-binding protein 1 (Homo sapiens) (UniProt Q99828); test: Validation qHTS for Identification of Calcium Integrin Binding protein 1 (CIB1) Competitor (AID 1508618)
# Outline: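 CIB1-GST (1 uM final) incubated 15 min at room temperature with compounds (up to 114 uM), then FITC-labelled alphaIIb peptide (100 nM) added. FP read (Ex 480/Em 540) after 15 min, pH 7.4 buffer containing 5 mM CaCl2.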
# [16] = Counterscreen qHTS for small molecule stabilizers of the endoplasmic reticulum resident proteome: GLuc-NoTag assay (AID 1508627); note: series mostly up to about 76 µM
# Outline: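 Counterscreen line: SH-SY5Y-GLuc-NoTag. Seed, 5 h; compound, 19 h; thapsigargin 100 nM, 4 h; 37C/5% CO2. Readout: secreted GLuc luminescence, coelenterazine 0.07x final, no lysis.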
# [17] = Confirmatory qHTS for small molecule stabilizers of the endoplasmic reticulum resident proteome: Secreted ER Calcium Modulated Protein (SERCaMP) assay (AID 1508628); note: series mostly up to about 76 µM; nearly all actives have a fitted effect of over 40% in size
# Outline: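 Reporter secretion upon ER calcium depletion (100 nM thapsigargin, 4 h, 37C) is measured as medium luminescence with coelenterazine, after 16 h compound pretreatment of SH-SY5Y-GLuc-SERCaMP cells; primary at three concentrations up to 38.3 uM, follow-up at 11 (up to 76.6 uM).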
Compound,Potency [1],Potency [2],outcome [3],Potency [4],Potency [5],Potency [6],Potency [7],outcome [8],Potency [9],Potency [10],outcome [11],outcome [12],outcome [13],outcome [14],outcome [15],Potency [16],Potency [17]
CC1COC2(c3ccccc3Cl)c3cc(Cl)ccc3NC(=O)CN12 (centres undefined),inactive,inactive,inactive,inactive,inactive,inactive,inactive,inactive,inactive,,,,,,,,
CCCCCCCCC(=O)NCc1ccc(O)c(OC)c1,inactive,inactive,inactive,inactive,inactive,inactive,inactive,inactive,inactive,,,,,,,,
CCOC(=O)C1(c2ccccc2)CCN(CCc2ccc(N)cc2)CC1,inactive,inactive,inactive,inactive,inactive,inactive,inactive,inactive,inactive,,,,,,,,
CN(C)C(=O)Oc1cc(OC(=O)N(C)C)cc(C(O)CNC(C)(C)C)c1 (centres undefined),inactive,inactive,inactive,inactive,inactive,inactive,inactive,inactive,inactive,,,,,,,,
CN(C)C(=S)SSC(=S)N(C)C,inactive,inactive,inactive,708 nM (active),891 nM (active),inactive,891 nM (active),,39800 nM (active),,,,,,,,
CC(C)[N+](C)(CCC(C(N)=O)(c1ccccc1)c1ccccc1)C(C)C,inactive,inactive,inactive,inactive,inactive,inactive,inactive,inactive,inactive,,,,,,,,
C[C@@H]1CC[C@H]2[C@@H](C)C(=O)O[C@@H]3O[C@@]4(C)CC[C@@H]1[C@]32OO4,inactive,inactive,inactive,,,,,inactive,inactive,inactive,,,,,,,
COP(=O)(OC)OC=C(Cl)Cl,inactive,inactive,inactive,inactive,inactive,inactive,inactive,inactive,inactive,,,,,,,,
COP(=S)(OC)Oc1ccc(S(N)(=O)=O)cc1,inactive,inactive,inactive,inactive,inactive,inactive,inactive,inactive,inactive,,,,,,,,
CC(C)(O)C(Cl)(Cl)Cl,inactive,inactive,inactive,inactive,inactive,inactive,inactive,inactive,inactive,,,,,,,,
COC(=O)C1=CCCN(C)C1,inactive,inactive,inactive,,,,,inactive,inactive,,inactive,inactive,inactive,inactive,inactive,,
C=CCN1CC[C@]23CCCC[C@H]2[C@H]1Cc1ccc(O)cc13,inactive,inactive,inactive,inactive,inactive,,inactive,inactive,inactive,,,,,,,,
CNC(C)Cc1ccccc1OC (centres undefined),inactive,inactive,inactive,inactive,inactive,inactive,inactive,inactive,inactive,,,,,,,,
CC1=C2[C@H]3OC(=O)[C@@H](C)[C@@H]3CC[C@@]2(C)C=CC1=O,inactive,inactive,inactive,inactive,inactive,inactive,inactive,inactive,inactive,,,,,,,,
Nc1ccccc1C(=O)OCC(O)CO (centres undefined),inactive,inactive,inactive,inactive,inactive,inactive,inactive,inactive,inactive,,,,,,,,
C[N+]1(C)[C@@H]2CC[C@H]1CC(OC(=O)C(CO)c1ccccc1)C2 (some centres undefined),inactive,inactive,inactive,inactive,inactive,inactive,inactive,inactive,inactive,,,,,,,,
NC(=O)CN1CCCC1=O,inactive,inactive,inactive,,inactive,inactive,inactive,inactive,inactive,,inactive,inactive,inactive,inactive,inactive,,
NC(=O)OCCCc1ccccc1,inactive,inactive,inactive,inactive,inactive,inactive,inactive,inactive,inactive,,,,,,,inactive,inactive
N#Cc1nn(-c2c(Cl)cc(C(F)(F)F)cc2Cl)c(N)c1S(=O)C(F)(F)F (centres undefined),inactive,inactive,inactive,inactive,inactive,,inactive,inactive,inactive,,,,,,,,
Cc1ccc(N=CN(C)C=Nc2ccc(C)cc2C)c(C)c1,inactive,inactive,inactive,inactive,inactive,inactive,inactive,inactive,inactive,,,,,,,,
O=C(O)Cc1ccccc1,inactive,inactive,inactive,inactive,inactive,inactive,inactive,inactive,inactive,,,,,,,,
COc1ccc(C(=O)N2CCCC2=O)cc1,inactive,inactive,inactive,inactive,inactive,inactive,inactive,inactive,inactive,inactive,inactive,inactive,inactive,inactive,inactive,,
O=C(O)c1nn(Cc2ccc(Cl)cc2Cl)c2ccccc12,inactive,,,,,,,inactive,inactive,inactive,inactive,inactive,inactive,inactive,inactive,,
